The panel holds about 83,000 compounds, 20% with a hit somewhere; the sample as a whole holds those more often.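 Cells were grown in 96-well plates and exposed to the test compound at a single concentration for 48 hours; results are reported as percent growth, with values below 10 considered active.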 A number with no mark means an inactive call. Calls of active or inactive are those of the source.

Test systems include HCT-15 colon; HT29 colon; SNB-75 CNS; SNB-19 CNS; U251 CNS; PC-3 prostate; SK-MEL-5 melanoma; UACC-62 melanoma; SK-MEL-28 melanoma; LOX IMVI melanoma.
Assay in all cases: NCI-60 one-dose screen, 48 h (100 = growth as untreated, 0 = no growth, -100 = all killed)
Common to all, as to conditions: 10 µM unless noted

As to `COc1ccc(/C=C(/C(=O)c2ccc(Cl)cc2)C(=O)C(F)(F)F)cc1`, the growth with HCT-15 colon was 99%; in the assay with HT29 colon, 82.1%; in the assay with SNB-75 CNS, 112%; in the assay with SNB-19 CNS, 93.5%; in the assay with U251 CNS, 94.1%; in the assay with PC-3 prostate, 102%. Besides, the growth in the assay with SK-MEL-5 melanoma was 102%; in the assay with UACC-62 melanoma it was 96.4%; in the assay on SK-MEL-28 melanoma it was 106%.
With `COc1cc(NCc2cn(-c3ccc(C(=O)O)cc3)nc2-c2ccc(C(=O)O)cc2)cc(OC)c1OC`, the growth in the assay with HCT-15 colon is 106%; with HT29 colon, 106%; with SNB-75 CNS it was 77.8%; in the assay with SNB-19 CNS it was 97.4%; in the assay with U251 CNS it was 92.2%; with PC-3 prostate, 96.9%. The growth with SK-MEL-5 melanoma was 95.2%; with UACC-62 melanoma, 94.4%; with LOX IMVI melanoma, 95.9%; in the assay on SK-MEL-28 melanoma, 103%.
In the case of `CCOC(=O)c1nn(C2CCCCO2)c2ccc(NS(=O)(=O)c3ccc(C)cc3)cc12` (configuration not stated), the growth with HCT-15 colon is 105%; in the assay on HT29 colon, 102%; in the assay with SNB-75 CNS, 80.5%; with SNB-19 CNS, 99.6%; in the assay on U251 CNS, 90.6%; in the assay on PC-3 prostate it was 92.6%. Moreover, the growth in the assay with SK-MEL-5 melanoma is 98.7%; in the assay on UACC-62 melanoma, 86.6%; in the assay with SK-MEL-28 melanoma it was 101%.
Regarding `COc1ccc(C2CC(c3ccc4ccccc4c3)=NN2c2nc(O)c(C3=c4cc(OC)ccc4=NC3=O)s2)cc1` (configuration not stated), the growth was -29.1% (active) with HCT-15 colon; -57.3% (active) in the assay on HT29 colon; -57.1% (active) in the assay with SNB-75 CNS; -14.2% (active) in the assay on SNB-19 CNS; -92% (active) in the assay with U251 CNS; -71.1% (active) with PC-3 prostate. For the same compound, the results for the growth in the assay with UACC-62 melanoma, in the assay on LOX IMVI melanoma and with SK-MEL-28 melanoma were -56% (active), -77.6% (active) and -48.5% (active), respectively.
Consider `O=C1CC(c2ccc3c(c2)OCO3)Nc2ccccc21` (configuration not stated), for which the growth was 22% in the assay with HCT-15 colon; 4.29% (active) in the assay on HT29 colon; 7.16% (active) in the assay on SNB-75 CNS; 33.2% in the assay on SNB-19 CNS; 15% in the assay on U251 CNS; 16.8% in the assay on PC-3 prostate. In addition, the growth in the assay on UACC-62 melanoma was 20.1%; in the assay with LOX IMVI melanoma, 37.4%; with SK-MEL-28 melanoma, 47.5%.
Regarding `O=C(NCc1ccccc1)C(Cl)Cl`, the growth is 98.2% in the assay on HCT-15 colon; 99.2% in the assay with HT29 colon; 102% in the assay on SNB-75 CNS; 96.7% in the assay with SNB-19 CNS; 99.4% in the assay on U251 CNS; 101% with PC-3 prostate. For the same compound, the growth was 93.1% in the assay with UACC-62 melanoma, 101% in the assay on LOX IMVI melanoma and 96.1% with SK-MEL-28 melanoma.
For the compound `CC(=O)OC[C@]12CC[C@@H]([C@@H](C)C(N)=O)[C@@H]1[C@H]1CC[C@@H]3[C@@]4(C)CC[C@H](OC(C)=O)C(C)(C)[C@@H]4CC[C@@]3(C)[C@]1(C)CC2`, the growth with HCT-15 colon is -44.1% [100 µM] (active); in the assay on HT29 colon, -77.7% [100 µM] (active); with SNB-75 CNS, -47.8% [100 µM] (active); in the assay with SNB-19 CNS, -40% [100 µM] (active); in the assay with U251 CNS, -51.4% [100 µM] (active); with PC-3 prostate, -47.4% [100 µM] (active). The growth in the assay with UACC-62 melanoma is -83% [100 µM] (active); in the assay on LOX IMVI melanoma, -85.5% [100 µM] (active); in the assay on SK-MEL-28 melanoma, -73.2% [100 µM] (active).
As to `CCN(CC)CCS(=O)(=O)CCNc1ccnc2cc(Cl)ccc12`, the growth in the assay on HCT-15 colon is 10.1%; in the assay on HT29 colon it was -21.1% (active); with SNB-75 CNS, 9.48% (active); with SNB-19 CNS it was 70%; in the assay on U251 CNS, -4.39% (active); in the assay with PC-3 prostate, 33%. Further, the growth in the assay on UACC-62 melanoma was 29.7%; in the assay on LOX IMVI melanoma, 11.3%; with SK-MEL-28 melanoma, 49.5%.
On to `O=C(CCN1CCCCC1)c1ccc2ccccc2c1`, for which the growth in the assay with HCT-15 colon is 103%; in the assay with HT29 colon it was 99.7%; in the assay on SNB-75 CNS it was 93.6%; in the assay on SNB-19 CNS it was 103%; in the assay on U251 CNS, 93.3%; in the assay with PC-3 prostate it was 97.6%. For the same compound, the growth with SK-MEL-5 melanoma is 97%; in the assay with UACC-62 melanoma, 97.2%; with SK-MEL-28 melanoma, 112%.
On to `CO[C@H]1CC[C@@]2(C)C(=CC[C@H]3[C@@H]4C[C@H](O)C[C@@]4(C)CC[C@@H]32)C1`, for which the growth with HCT-15 colon was 36.4%; with HT29 colon it was 69%; in the assay with SNB-75 CNS, 32.8%; in the assay on SNB-19 CNS, 55.3%; in the assay with U251 CNS, 38.6%; in the assay with PC-3 prostate it was 68.3%. In addition, the figures for the growth with UACC-62 melanoma, in the assay on LOX IMVI melanoma and in the assay with SK-MEL-28 melanoma were 42.6%, 48.7% and 68.5%, respectively.
Regarding `Cc1cccc(/C=C2\N=C(c3ccccc3)N(c3ccc(S(N)(=O)=O)cc3)C2=O)c1`, the growth in the assay on HCT-15 colon was 91.8%; in the assay with HT29 colon, 86.1%; in the assay on SNB-75 CNS, 49.9%; with SNB-19 CNS it was 80.1%; in the assay with U251 CNS, 95.1%; with PC-3 prostate, 92.9%. Further, the values for the growth with UACC-62 melanoma, with LOX IMVI melanoma and with SK-MEL-28 melanoma were 92.8%, 99% and 101%, respectively.
As for `CCCCCCCCCCCCCC[n+]1cccc(C(N)=O)c1`, the growth in the assay on HCT-15 colon was 67.6%; with HT29 colon, 0.436% (active); in the assay on SNB-75 CNS, -57.2% (active); with SNB-19 CNS it was -69.4% (active); in the assay with U251 CNS, -72.7% (active); in the assay on PC-3 prostate, -29% (active). Besides, the growth in the assay with UACC-62 melanoma was 1.18% (active); in the assay on LOX IMVI melanoma, 15.7%; in the assay with SK-MEL-28 melanoma, 28.5%.
Turning to `CCOC(=O)CCC[P+](c1ccccc1)(c1ccccc1)c1ccccc1`, the growth in the assay on HCT-15 colon is 102%; in the assay on HT29 colon it was 70.2%; with SNB-75 CNS it was 86.8%; in the assay with SNB-19 CNS it was 96%; in the assay with U251 CNS it was 52.6%; in the assay on PC-3 prostate it was 69.5%. For the same compound, the results for the growth with SK-MEL-5 melanoma, with UACC-62 melanoma and in the assay with SK-MEL-28 melanoma were 48.5%, 65% and 83.8%, respectively.
As for `Cc1cccc(C[C@H](NC(=O)Nc2ccc(C)cc2F)C(=O)N[C@@H]2C(=O)N3C[C@H](O)C[C@H]3C(=O)N3CCN(C)C[C@H]3C(=O)N[C@@H](C)C(=O)N3C[C@H](C)C[C@H]3C(=O)O[C@H]2C)c1`, the growth is 105% in the assay on HCT-15 colon; 33.8% in the assay on HT29 colon; 23.6% in the assay on SNB-75 CNS; 22.7% in the assay on SNB-19 CNS; 26.5% with U251 CNS; 22.6% in the assay with PC-3 prostate. Moreover, the values for the growth with UACC-62 melanoma, with LOX IMVI melanoma and in the assay with SK-MEL-28 melanoma were 31.4%, 38.5% and 47.9%, respectively.

For the origin of these results see PubChem BioAssay (NCI).
